# Assay outcomes deposited in PubChem BioAssay by Broad Institute.
# Glyco luc inh = N-linked glycosylation inhibition; 360,000 compounds, 0.23% hits; AID 588692; reporter increase, % at 12.5 µM; D54 ERlucT glycosylation luciferase reporter, 24 h; percent of 100 nM tunicamycin response;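 active = mean luciferase reporter signal, scaled so untreated is 0 and the glycosylation-blocking control 100, at or above a set limit in every replicate; inconclusive = mean reaches the limit but not every replicate does; inactive = mean below the limit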;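 also: luciferase carries N-glycosylation sites so blocking glycosylation raises the light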
# LMP1 NFkB inh = Epstein-Barr LMP1 NF-kappaB reporter inhibition. 350,000 compounds, 0.69% hits. AID 504558. LMP1-induced NF-kappaB luciferase reporter cells, luminescence. inhibition, % at 12.5 µM; in the data active = inhibition above about 41%; inconclusive = no clear call, values can overlap the other calls
# PAX8 reporter = lowers PAX8-driven luciferase in RMG-I cells. 360,000 compounds, 1.2% hits. RMG-I TPO-luciferase reporter, SteadyGlo, 24 h. AID 652154. inhibition, % at 12.6 µM;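 active = mean replicate inhibition at least 60% with every replicate also reaching 60%; inconclusive = only one of the two criteria is met; inactive = mean below 60% and not all replicates reaching 60%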;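 also: luciferase light reporting Pax8 driven TPO promoter activity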
# HIV Env fusion = inhibitors of HIV Env-mediated cell fusion; HeLa-JRFL Env/CEM21 cell fusion, luciferase; 360,000 compounds, 1.1% hits; inhibition, % at 12.3 µM;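 active = mean replicate inhibition score of at least 50 and every replicate individually at or above 50; inconclusive = only one of the two criteria met; inactive = mean below 50 and not all replicates reaching 50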
# NSD2 HMT inh = blocks human histone methyltransferase NSD2; NSD2 peptide methylation, AlphaScreen, 120 min; inhibition, % at 12.5 µM; 310,000 compounds, 0.54% hits; AID 743445; in the data active = inhibition above about 50%
# Shn3 3UTR inh = inhibitors of Schnurri-3 3'UTR reporter in osteoblasts; Clone20 osteoblast Shn3 3'UTR firefly luciferase, 24 h; AID 588674; 360,000 compounds, 0.52% hits; inhibition, % at 12.5 µM;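 active = mean inhibition of at least 75% with every replicate also reaching 75%; inconclusive = mean inhibition at least 75% but some replicate below; inactive = mean inhibition below 75%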
# Hits are given with their value; - = inactive; ? = inconclusive; . = no result given; [ ] = remark or other dose. In the library only some 2.8% were active in any assay of this set; here they are far more common.
SMILES,Glyco luc inh,LMP1 NFkB inh,PAX8 reporter,HIV Env fusion,NSD2 HMT inh,Shn3 3UTR inh
COc1ccc(OC)c(CN2C(=O)c3ccccc3C2c2nnnn2-c2c(C)cccc2C)c1 (stereo not given),.,.,-,68,.,.
Cc1cc(C(=O)CN2C(=O)c3ccccc3S2(=O)=O)c(C)n1-c1ccccc1,-,73.7,.,.,-,-
Cc1nnc(NC(=O)c2ccc(N3CCCC3=O)cc2)s1,-,-,-,-,-,-
CN(CCOc1ccc(-c2ccn(S(=O)(=O)c3ccc(Cl)cc3)n2)cc1)c1ccccn1,-,-,-,60,-,-
Cc1ccc2c(c1)C(=O)N1[C@H]3c4cc(Br)ccc4OC[C@@H]3[C@H](c3ccccc3)[C@]1(C)C(=O)N2,27,-,-,-,.,-
C[C@H](NC(=O)c1ccco1)C(=O)Nc1cccc([N+](=O)[O-])c1,-,-,100,-,-,-
C[C@@H]1CCCCO[C@@H](CN(C)Cc2ccc(C(F)(F)F)cc2)[C@H](C)CN([C@@H](C)CO)C(=O)c2cc(NC(=O)NC3CCCCC3)ccc2O1,.,.,78,-,.,.
COc1ccc(/C=N/Nc2cc(C)nc3ccccc23)cc1,-,-,-,-,-,-
Cc1ccc(Nc2c(-c3ccccn3)nc3cc(C)ccn23)cc1,-,?,-,-,.,94.9
CC1=C(CC(=O)O)c2cc(F)ccc2C1=Cc1ccc(S(C)(=O)=O)cc1,-,83,-,-,.,-
Cc1noc(C)c1NC(=O)N(C)C[C@H]1Oc2c(NC(=O)CCCCCC(=O)Nc3ccccc3N)cccc2C(=O)N([C@H](C)CO)C[C@@H]1C,.,.,-,.,.,.
Cn1cnc2nc(Cl)nc(Cl)c21,-,-,80,-,.,-
O=C(NCC1CCCO1)C(=Cc1cccc([N+](=O)[O-])c1)C(=O)NCC1CCCO1 (stereo not given),-,-,98.0,-,.,-
Nc1nc(Cl)cc(Nc2ccccc2Cl)n1,-,-,-,-,-,-
C[C@@H]1CN([C@H](C)CO)C(=O)Cc2cc(NC(=O)CCN3CCOCC3)ccc2O[C@H]1CN(C)C(=O)Nc1ccc(C(F)(F)F)cc1,.,.,.,-,.,.
Cc1ccc(S(=O)(=O)Nc2cccc3c2O[C@@H](CN(C)C(=O)Nc2ccc(C(F)(F)F)cc2)[C@@H](C)CN([C@H](C)CO)C3=O)cc1,.,.,104,-,.,.
Cc1cc(C(=O)CSc2nnc(-c3ccccc3)n2-c2ccccc2)c(C)n1-c1ncn[nH]1,-,-,-,-,-,-
O=C(Nc1cccc(F)c1)C1CC(=O)N(c2ccc(Br)cc2)C1 (stereo not given),-,-,.,.,-,-
C[C@H](CO)N1C[C@H](C)[C@@H](CN(C)S(=O)(=O)c2cccs2)Oc2ccc(NC(=O)C3CCCCC3)cc2CC1=O,.,.,-,-,.,.
CC1=CC(=NOC(=O)/C=C/c2ccccc2)C=C(C)C1=O,-,59,.,.,.,-
C[C@@H]1CCCCO[C@@H](CN(C)S(=O)(=O)c2ccccc2)[C@@H](C)CN([C@H](C)CO)C(=O)c2cc(NC(=O)Nc3ccc(C(F)(F)F)cc3)ccc2O1,.,.,-,-,.,.
Cc1ccc(Cn2ncc3c(N4CCN(C)CC4)ncnc32)cc1,-,-,-,-,.,-
Fc1ccc(C2=NN(c3ccccc3)C(c3ccco3)C2)cc1 (stereo not given),-,-,-,-,-,-
CC(C)(C)C(=O)/C(=C/c1ccc(Cl)cc1)n1cncn1,-,-,86,-,-,?
OCCNc1c2ccccc2nc2ccccc12,66.1,-,-,-,-,-
SMILES,Glyco luc inh,LMP1 NFkB inh,PAX8 reporter,HIV Env fusion,NSD2 HMT inh,Shn3 3UTR inh
COc1ccc(NC(=O)N(C)C[C@@H]2Oc3ccc(NC(=O)NC(C)C)cc3CC(=O)N([C@@H](C)CO)C[C@H]2C)cc1,.,.,-,-,.,.
CC[N+]1(C)CCC(=C2c3ccccc3CC(=O)c3sccc32)CC1 (stereo not given),-,-,.,-,-,-
C[C@H](O)C#Cc1cnc2c(c1)C(=O)N([C@H](C)CO)C[C@@H](C)[C@H](CN(C)Cc1ccc(-c3ccccc3)cc1)O2,.,.,-,-,.,.
COc1cc2nc(SCc3ccc(Cl)cc3Cl)n(Cc3cccs3)c(=N)c2cc1OC,-,-,.,-,-,-
COc1ccc(CC(=O)Nc2cc(Cl)ccc2C(=O)O)cc1,-,-,-,-,-,-
CCOC(=O)c1c(C)oc2cc(Cl)c(O)c(CN(C)C)c12,-,-,-,-,-,-
CN(C)C(=O)C[C@H]1CC[C@H]2[C@@H](COC[C@H](O)CN2Cc2ccc(C(F)(F)F)cc2)O1,.,.,-,-,.,.
CC(=O)NC[C@@H]1[C@@H](c2ccc(-c3cccnc3)cc2)[C@@H](CO)N1C(=O)C1CC1,.,.,-,.,.,.
CN1C(=O)c2cc(NC(=O)C3CCCC3)ccc2OC[C@H]2O[C@H](CC(=O)NCCc3ccncc3)CC[C@@H]21,.,.,-,.,.,.
O=C(C[C@@H]1CC[C@@H]2[C@H](COC[C@@H](O)CN2Cc2ccc(Cl)cc2)O1)NCCc1ccccc1,.,.,-,-,.,.
CN(C)CC(=O)Nc1ccc2c(c1)[C@@H]1C[C@H](CC(=O)N3CCCCC3)O[C@@H](CO)[C@@H]1O2,.,.,-,-,.,.
O=C(Nc1ccc(Cl)c(Cl)c1)N[C@@H]1CC[C@H](CCn2cc(C3CCCCC3)nn2)O[C@H]1CO,.,.,113.2,-,.,.
CCOc1ccc2nc(NCCNC(=O)Nc3cccc(C)c3)c(C#N)cc2c1,42,-,-,-,-,-
C[C@@H]1CN([C@H](C)CO)C(=O)c2cc(NC(=O)Nc3ccc(F)cc3)ccc2O[C@@H](C)CCCCO[C@H]1CN(C)C(=O)C1CCCCC1,.,.,86.0,-,.,.
Cc1ccc(S(=O)(=O)Nc2ccc3c(c2)CC(=O)N([C@H](C)CO)C[C@H](C)[C@@H](CN(C)S(=O)(=O)c2ccc(F)cc2)O3)cc1,.,.,-,-,.,.
C[C@@H]1CN([C@@H](C)CO)C(=O)c2cccc(NS(=O)(=O)c3ccccc3)c2O[C@@H]1CN(C)Cc1ccc(Cl)c(Cl)c1,.,.,-,73[16.7 µM],.,.
O=[N+]([O-])c1ccc(NC(=S)NCCc2ccc(F)cc2)cc1,-,-,81,-,-,-
C[C@H](CO)N1C[C@H](C)[C@@H](CN(C)Cc2ccc(C(F)(F)F)cc2)OCCCC[C@H](C)Oc2ccc(NC(=O)Cc3ccccc3)cc2C1=O,.,.,80,-,.,.
CCCCCCN1C[C@@H](n2cc(-c3ccc(F)cc3)nn2)[C@H](O)C[C@@H]1c1ccc(Cl)cc1,-,-,89.5,?,.,?
CC(C)[C@H](NC(=O)c1ccccc1)C(=O)OCc1nnc(-c2ccccc2)o1,-,-,-,-,-,-
C[C@H](CO)N1C[C@H](C)[C@H](CN(C)S(=O)(=O)c2ccc(Cl)cc2)Oc2ccc(NC(=O)Nc3ccc(F)cc3)cc2CC1=O,.,.,74,-,.,.
COc1ccc(-c2cn(CC[C@H]3CC[C@H](NC(=O)NC(C)C)[C@H](CO)O3)nn2)cc1,.,.,-,-,.,.
CCCN1[C@H](C(=O)N[C@@H](C)c2ccccc2)[C@@H](CO)[C@@H]2Cn3c(ccc(-c4cccc(F)c4)c3=O)[C@@H]21,.,.,.,64[16.7 µM],.,.
